Source: PubChem BioAssay (Tox21)
Where “and” joins values, the source holds several entries; their conditions need not be identical. Identical values can stand only once. Records with an inconclusive call do not appear. Where a call stands in place of a potency, no number is given. Where a structure was tested more than once in an assay, its records may differ in their call. Calls of active or inactive are those of the source. Calls follow the shape of the dose curve; as a rule, active = well fitted curve in the direction sought with a large enough effect in the repeat runs; inconclusive = weak or mixed curves; inactive = no such curve, though single readings can be large; an effect the other way counts as inactive or inconclusive.

How the values were obtained:
[1] = qHTS assay for identifying genotoxic compounds that show differential cytotoxicity against isogenic chicken DT40 cell lines with known DNA damage response pathways - wild type cell line (AID 743012); also: nearly all actives have a fitted effect of over 60% in size
How it was run: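 CellTiter-Glo luminescence readout of viability in wild type DT40 cells after 40 h compound exposure at 37 C/5% CO2; 300 cells/well; reagent incubated 30 min at room temperature before reading.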

[2] = qHTS assay for identifying genotoxic compounds that show differential cytotoxicity against isogenic chicken DT40 cell lines with known DNA damage response pathways - Rev3 mutant cell line (AID 743014); also: nearly all actives have a fitted effect of over 55% in size; also: potency is read from the fitted curve at half-maximal effect
[3] = qHTS assay for identifying genotoxic compounds that show differential cytotoxicity against isogenic chicken DT40 cell lines with known DNA damage response pathways - Rad54/Ku70 mutant cell line (AID 743015); also: nearly all actives have a fitted effect of over 60% in size

In the case of `CC(C)C(=O)OCC(C)(C)C(OC(=O)C(C)C)C(C)C` (stereo not drawn), the Potency [1] is reported as “inactive”, the Potency [2] is reported as “inactive and 19.3 µM (active)” and the Potency [3] is reported as “inactive”.
